# Test results published in PubChem BioAssay (Tox21).
# Where “and” joins values, the source holds several entries; their conditions need not be identical. Identical values can stand only once. Inconclusive results are not listed. A number with no mark means an inactive call. Calls of active or inactive are those of the source. The call rests on the fitted dose curve.
# Target: Thyrotropin receptor (Homo sapiens) (UniProt P16473)
# Assay: qHTS assay to identify small molecule agonists of the thyroid stimulating hormone receptor (TSHR) signaling pathway (AID 1224843); further: nearly all actives have a fitted effect of over 45% in size
# Conditions: TSHR-HEK293 cells, cAMP HTRF, agonist mode, 30 min; series mostly up to 92.4 µM; activation: at the top concentration
# Text: National Center for Advancing Translational Sciences [NCATS]
# NIH Chemical Genomics Center [NCGC]
# U.S. Environmental Protection Agency [EPA]
# National Institutes of Environmental Health Sciences [NIEHS]
# National Toxicology Program [NTP]
# U.S. Food and Drug Administration [FDA]
# TSHR is the receptor for thyrotropin (thyroid stimulating hormone or TSH), a member of the glycoprotein hormone family. TSH is released by the anterior pituitary gland and is the main regulator of thyroid gland growth and development. Upon binding circulating thyrotropin, a G-protein signal cascade activates adenylyl cyclase and […] cAMP concentration is increased. cAMP is a key second messenger involved extensively in cellular signal transduction pathways associated with the majority of G-protein coupled receptors (GPCRs). The activation of these GPCRs by neurotransmitters, lipids, nucleotides, peptides and hormones results in the activation or the inhibition of plasma membrane-bound adenylate cyclase through heterotrimeric G-proteins. A cell-based TSHR assay was used to screen the Tox21 10K library for compounds that can modulate TSHR in agonist mode.
# Tox21 Assay Protocol Summary:
# TSHR-Hek293 cells were dispensed at 800 cells/4uL/well in 1536-well white plates using a Multidrop dispenser. […] The plates were incubated at room temperature for 30 min. 2.5 ul/well of cAMP-d2 and 2.5ul/well of anti-cAMP-cryptate was added respectively into the assay plates using a Flying Reagent Dispenser. After 1 hr incubation at room temperature, the fluorescence intensity in the plates was measured using an Envision plate reader. Each test compound was measured at 15 concentrations and in triplicates.
# On the % scale 0 is the no-effect control and ±100 the full control effect; potency means the concentration at half of the fitted maximal effect.
# Thyrotropin receptor (Homo sapiens), sequence (P16473 whole entry, looked up): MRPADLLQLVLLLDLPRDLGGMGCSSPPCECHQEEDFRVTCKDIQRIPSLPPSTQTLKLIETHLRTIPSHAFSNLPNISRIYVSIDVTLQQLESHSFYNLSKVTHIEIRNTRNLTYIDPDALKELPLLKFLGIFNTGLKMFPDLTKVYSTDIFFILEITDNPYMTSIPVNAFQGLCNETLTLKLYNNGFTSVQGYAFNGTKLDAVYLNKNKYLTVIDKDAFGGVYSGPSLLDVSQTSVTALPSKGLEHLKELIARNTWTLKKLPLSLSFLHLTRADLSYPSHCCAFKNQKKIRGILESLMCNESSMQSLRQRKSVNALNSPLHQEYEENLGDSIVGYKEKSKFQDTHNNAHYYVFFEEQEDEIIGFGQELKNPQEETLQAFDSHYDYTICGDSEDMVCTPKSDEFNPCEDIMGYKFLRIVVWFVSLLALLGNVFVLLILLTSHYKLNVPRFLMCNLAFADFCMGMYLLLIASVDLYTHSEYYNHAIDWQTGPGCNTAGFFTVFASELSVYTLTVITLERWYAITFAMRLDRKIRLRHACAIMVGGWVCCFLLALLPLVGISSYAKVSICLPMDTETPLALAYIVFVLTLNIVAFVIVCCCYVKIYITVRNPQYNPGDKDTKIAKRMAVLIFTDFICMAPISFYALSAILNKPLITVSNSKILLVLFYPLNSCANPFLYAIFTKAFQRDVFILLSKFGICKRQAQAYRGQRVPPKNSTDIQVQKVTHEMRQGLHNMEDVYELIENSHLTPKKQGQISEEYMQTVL
Compound,activation,Potency
O=c1[nH]c2cc(Cl)ccc2n1C1CCNCC1,-1.03% [at 42.5 µM],–
N#Cc1c2ccccc2cc2ccccc12,-0.437%,–
C#CC1(O)CCCCC1,-3.44%,–
C[C@H]1[C@H](c2ccc(Cl)cc2)SC(=O)N1C(=O)NC1CCCCC1,-1.76%,–
C=CCOC(=O)c1ccccc1N,2.6%,–
CCOC(=O)CCN(SN(C)C(=O)Oc1cccc2c1OC(C)(C)C2)C(C)C,-4.95%,–
ClC1(Cl)C2(Cl)C3(Cl)C4(Cl)C(Cl)(Cl)C5(Cl)C3(Cl)C1(Cl)C5(Cl)C24Cl (stereo not given),3.72%,–
C#CCC1=C(C)C(OC(=O)C2C(C=C(C)C)C2(C)C)CC1=O (stereo not given),–,60.7 µM (active)
CN1C(=O)[C@@H](NC(=O)c2cc3ccccc3[nH]2)N=C(c2ccccc2)c2ccccc21,-1.06% [at 42.5 µM],–
O=C(CCCCl)c1ccc(F)cc1,0.352% [at 42.5 µM],–
CCN(CC)CCN1C(=O)CN=C(c2ccccc2F)c2cc(Cl)ccc21,-1.6% [at 42.5 µM],–
Cc1ccc2cc3c(ccc4ccccc43)c3c2c1CC3,-0.537% [at 42.5 µM],–
COC(=O)c1cc(Oc2ccc(Cl)cc2Cl)ccc1[N+](=O)[O-],-8.42%,–
ClSC(Cl)(Cl)Cl,-0.392%,–
Oc1ccc2[nH]cc(CCCCN3CC=C(c4ccccc4)CC3)c2c1,-2.73% [at 42.5 µM],–
CCOC(=O)Cc1ccccc1,-5.49%,–
CCCN,-8.86%,–
CC(Cc1ccccc1)N(C)Cc1ccco1 (stereo not given),-3.5% [at 42.5 µM],–
COc1ccc2[nH]cc(CCN(C(C)C)C(C)C)c2c1,-13.6%,–
C=Cc1cccc(CCl)c1,3.44% [at 240 µM],–

Compound,activation,Potency
CCC(OC(C)=O)C(CC(C)NC)(c1ccccc1)c1ccccc1 (stereo not given),-14.4%,–
O=Cc1ccccc1,18.5%,–
O=C1C(Cl)=C(Cl)C(=O)C(Cl)=C1Cl,–,27.2 µM (active)
O=S1OCC2C(CO1)C1(Cl)C(Cl)=C(Cl)C2(Cl)C1(Cl)Cl (stereo not given),–,4.33 µM (active) and 8.63 µM (active)
COc1nc(C)nc(NC(=O)NS(=O)(=O)c2ccccc2Cl)n1,-7.44%,–
N#CC(C#N)=NNc1cccc(Cl)c1,-19.4%,–
COC(=O)N(OC)c1ccccc1COc1ccn(-c2ccc(Cl)cc2)n1,29.4%,–
CC(C)Br,2.51%,–
CCCCCCCc1ccc(O)cc1,-4.42%,–
COC(=O)/C=C(\C)OP(=O)(OC)OC,0.352%,–
Oc1cccc(Cl)c1Cl,-8.49%,–
Cc1ccccc1OP(=O)(Oc1ccccc1C)Oc1ccccc1C,2.74%,–
O=c1c2ccccc2c(=O)c2c1cc(Cl)c1[nH]c3c([nH]c12)c(Cl)cc1c(=O)c2ccccc2c(=O)c13,3.52%,–
C[N+]1(C)[C@@H]2CC[C@H]1CC(OC(=O)C(CO)c1ccccc1)C2 (stereo not given in full),-9.35% [at 42.5 µM],–
Cc1cccc(Cc2cnc[nH]2)c1C,-0.113% [at 42.5 µM],–
N#CCCl,0.172%,–
Cc1nn(-c2cc(NS(C)(=O)=O)c(Cl)cc2Cl)c(=O)n1C(F)F,-12.9%,–
CCN(CC)Cc1nccn1-c1ccc([N+](=O)[O-])cc1C(=O)c1ccccc1Cl,-0.867% [at 42.5 µM],–
N#Cc1ccc(N(CC(N)=O)CC(F)(F)F)cc1C(F)(F)F,0.758%,–
Oc1cc(Cl)c(Cl)c(Cl)c1Cl,1.34%,–
